{"source": "PubChem BioAssay (Tox21)", "note": "Inconclusive results are not listed. Where a call stands in place of a potency, no number is given. Calls of active or inactive are those of the source. Calls come from the whole dose curve."}
{"assay": "qHTS assay to identify small molecule agonists of the endoplasmic reticulum stress response signaling pathway - cell viability counter screen (AID 1159517); note: nearly all actives have a fitted effect of over 50% in size", "conditions": "ESRE-bla HeLa viability, CellTiter-Glo luminescence, 5 h; series mostly up to 61 µM", "from_the_text": "U.S. Tox21 Program National Center for Advancing Translational Sciences [NCATS] NIH Chemical Genomics Center [NCGC] U.S. Environmental Protection Agency [EPA] National Institutes of Environmental Health Sciences [NIEHS] National Toxicology Program [NTP] U.S. Food and Drug Administration [FDA] Tox21 Assay Overview: Endoplasmic Reticulum (ER) plays an important role in cellular signaling, protein folding/maturation, stress response, lipid biosynthesis, calcium storage and release etc. Under stress conditions, proteins in ER misfold or unfold, and leading to the expression of ER stress responsive genes. ER stress has been associated with a variety of pathophysiological conditions such as cancer, inflammation, neurodegenerative diseases, diabetes, ischemic heart disease etc. To identify the compounds that induce ER stress response, an ER stress reporter cell line, CellSensor ESRE-bla HeLa (Life Technologies, Carlsbad, CA) containing a beta-lactamase reporter gene under control of the Endoplasmic reticulum Stress Response Element (ESRE) was used to screen Tox21 10K compound library. The cytotoxicity of the Tox21 compound library against the ESRE-bla HeLa cell line was tested in parallel by measuring cell viability using the CellTiter-Glo assay in the same wells.\nTox21 Assay Protocol Summary: ESRE-bla HeLa cells were dispensed at 1,500 cells/6 uL of assay medium per well into black wall/clear-bottom 1536-well plates using a Multidrop Combi (ThermoFisher Scientific, Waltham, MA) dispenser. After the assay plates were incubated at 37 C and 5% CO2 for an overnight, 23 nL of compounds dissolved in DMSO, positive controls or DMSO only was transferred to the assay plate by a Pintool station (Kalypsys, San Diego, CA). The assay plates were incubated at 37 C and 5% CO2 for 5 hr. One uL of LiveBLAzer B/G FRET substrate (Life Technologies) was added using a FRD (Flying Reagent Dispenser, Aurora Discovery, San Diego, CA) and the plates were incubated at room temperature for 2 hr. Fluorescence intensity (405 nm excitation, 460 nm and 530 nm emissions) was measured using an Envision plate reader (PerkinElmer, Shelton, CT). For cytotoxicity, 4 ul/well of CellTiter-Glo reagent was added into the assay plates using an FRD. After 30 min incubation at room temperature, the luminescence intensity was measured using a ViewLux plate reader (PerkinElmer)."}
{"smiles": "OCC(CO)(CO)CO", "Potency": "inactive"}
{"smiles": "CC(COCC(C)OC(=O)c1ccccc1)OC(=O)c1ccccc1", "note": "(stereo not given)", "Potency": "inactive"}
{"smiles": "CC(=O)OC/C=C(\\C)CCC=C(C)C", "Potency": "inactive"}
{"smiles": "CC(C)(C)NC[C@H](O)COc1nsnc1N1CCOCC1", "Potency": "inactive"}
{"smiles": "O=C1O[C@H]([C@H](O)CO)C(O)=C1O", "Potency": "inactive"}
{"smiles": "COC(=O)CCCCC(=O)OC", "Potency": "inactive"}
{"smiles": "CN1Cc2c(N)cccc2C(c2ccccc2)C1", "note": "(stereo not given)", "Potency": "inactive"}
{"smiles": "C1CCCNCC1", "Potency": "inactive"}
{"smiles": "O=C(Cl)c1ccc(C(=O)Cl)cc1", "Potency": "inactive"}
{"smiles": "CC1(C)[C@@H](O[C@H]2O[C@H](C(=O)O)[C@@H](O)[C@H](O)[C@H]2O[C@@H]2O[C@H](C(=O)O)[C@@H](O)[C@H](O)[C@H]2O)CC[C@]2(C)[C@H]3C(=O)C=C4[C@@H]5C[C@@](C)(C(=O)O)CC[C@]5(C)CC[C@@]4(C)[C@]3(C)CC[C@@H]12", "Potency": "inactive"}
{"smiles": "OCc1ccc(Cl)cc1Cl", "Potency": "inactive"}
{"smiles": "CCN(CC)CCNC(=O)c1ccc(N)cc1", "Potency": "inactive"}
{"smiles": "CC/C=C(\\C(=O)N[C@@H]1C(=O)N2C(C(=O)OCOC(=O)C(C)(C)C)=C(COC(N)=O)CS[C@H]12)c1csc(N)n1", "Potency": "inactive"}
{"smiles": "NC(=O)NC(N)=O", "Potency": "inactive"}
{"smiles": "CC(=O)OC[C@H]1O[C@@](COC(C)=O)(O[C@H]2O[C@H](COC(C)=O)[C@@H](OC(C)=O)[C@H](OC(C)=O)[C@H]2OC(C)=O)[C@@H](OC(C)=O)[C@@H]1OC(C)=O", "Potency": "inactive"}
{"smiles": "CC1=CC(=O)CC(C)(C)C1", "Potency": "inactive"}
{"smiles": "COc1cc(NC(=O)CC(C)=O)c(OC)cc1Cl", "Potency": "inactive"}
{"smiles": "CN=C(NC#N)NCCSCc1nc[nH]c1C", "Potency": "inactive"}
{"smiles": "NC(=O)c1ncn([C@@H]2O[C@H](CO)[C@@H](O)[C@H]2O)n1", "Potency": "inactive"}
{"smiles": "Cc1ccc(C)c(S(=O)(=O)O)c1", "Potency": "inactive"}
{"smiles": "CC(=O)OCCC(C)C", "Potency": "inactive"}
{"smiles": "CCCOC(=O)NCCCN(C)C", "Potency": "inactive"}
{"smiles": "COc1ccc([C@@H]2CC(=O)c3c(O)cc(O[C@@H]4O[C@H](CO[C@@H]5O[C@@H](C)[C@H](O)[C@@H](O)[C@H]5O)[C@@H](O)[C@H](O)[C@H]4O)cc3O2)cc1OC", "Potency": "inactive"}
{"smiles": "Oc1ccc(Cc2ccccc2O)cc1", "Potency": "inactive"}
{"smiles": "Nc1cccc(C(F)(F)F)c1", "Potency": "inactive"}
{"smiles": "O=c1c(O)c(-c2ccc(O)c(O)c2)oc2cc(O)cc(O)c12", "Potency": "inactive"}
{"smiles": "Cc1ccccc1C=O", "Potency": "inactive"}
{"smiles": "Brc1ccc(Oc2ccc(Br)cc2)cc1", "Potency": "inactive"}
{"smiles": "Cc1cc(C)cc(O)c1", "Potency": "inactive"}
{"smiles": "CC1(C)C(=O)N(Cl)C(=O)N1Cl", "Potency": "inactive"}
{"smiles": "CC(=O)Nc1ccc(CC(=O)O)cc1", "Potency": "inactive"}
{"smiles": "CCc1cccc(O)c1", "Potency": "inactive"}
{"smiles": "Cc1ncc(CO)c(CO)c1O", "Potency": "inactive"}
{"smiles": "O=[N+]([O-])c1cc(C(F)(F)F)ccc1Cl", "Potency": "inactive"}
{"smiles": "CCCCCC(C)=O", "Potency": "inactive"}
{"smiles": "Cc1ccc(Cl)cc1", "Potency": "inactive"}
{"smiles": "CC(C)c1ccc(C(C)C)cc1", "Potency": "inactive"}
{"smiles": "N#CCC(=O)O", "Potency": "inactive"}
{"smiles": "CCCCCCCCC(=O)O", "Potency": "inactive"}
{"smiles": "Cc1ccccc1Cl", "Potency": "inactive"}
